BoNT-A LC inh2 – blocks Botulinum neurotoxin A light chain protease; multiplex microsphere protease substrate cleavage, flow cytometry; inhibition, % at 10 µM; actives 0.17% (n = 360,000); AID 588499; further: plate controls were buffer without enzyme for full effect and enzyme alone for no effect
Bead autofluor – compound fluorescence in toxin protease inhibitor counterscreen; actives 3.1% (n = 360,000); fluorescence intensity (test concentration not listed); AID 624483; compound autofluorescence counterscreen, microsphere flow cytometry; hits give high values; in the data active means fluorescence intensity above about 16000; inconclusive means no clear call, values can overlap the other calls
SARS 3CLpro inh – SARS-CoV 3CLpro protease inhibition | P0C6X7 | recombinant SARS-CoV 3CLpro, quenched FRET peptide cleavage | inhibition, % at 6 µM | actives 0.14% (n = 290,000); in the data active means inhibition above about 12%
BoNT F protease – inhibitors of Botulinum neurotoxin F light chain protease | Multiplex microsphere protease cleavage assay, flow cytometry | inhibition, % at 10 µM | actives 0.22% (n = 360,000) | AID 588497; in the data active means inhibition above about 35%, passing the limit was not always enough; inconclusive means no clear call, values can overlap the other calls; further: plate controls were buffer without enzyme for full effect and enzyme alone for no effect
CCHFV vOTU inh – CCHFV vOTU protease inhibition; Pep-AMC fluorescence; inhibition, % at 11.5 µM; actives 0.55% (n = 370,000); AID 651958; in the data active means inhibition above about 30%; further: 0% = vehicle wells with enzyme and 100% = no enzyme wells
Anthrax LF inh2 – blocks Bacillus anthracis lethal factor protease | P15917 | multiplex microsphere protease cleavage assay, LF | inhibition, % at 10 µM | actives 0.12% (n = 360,000) | AID 588501; further: plate controls were buffer without enzyme for full effect and enzyme alone for no effect
Target sequence (P15917 whole entry, looked up): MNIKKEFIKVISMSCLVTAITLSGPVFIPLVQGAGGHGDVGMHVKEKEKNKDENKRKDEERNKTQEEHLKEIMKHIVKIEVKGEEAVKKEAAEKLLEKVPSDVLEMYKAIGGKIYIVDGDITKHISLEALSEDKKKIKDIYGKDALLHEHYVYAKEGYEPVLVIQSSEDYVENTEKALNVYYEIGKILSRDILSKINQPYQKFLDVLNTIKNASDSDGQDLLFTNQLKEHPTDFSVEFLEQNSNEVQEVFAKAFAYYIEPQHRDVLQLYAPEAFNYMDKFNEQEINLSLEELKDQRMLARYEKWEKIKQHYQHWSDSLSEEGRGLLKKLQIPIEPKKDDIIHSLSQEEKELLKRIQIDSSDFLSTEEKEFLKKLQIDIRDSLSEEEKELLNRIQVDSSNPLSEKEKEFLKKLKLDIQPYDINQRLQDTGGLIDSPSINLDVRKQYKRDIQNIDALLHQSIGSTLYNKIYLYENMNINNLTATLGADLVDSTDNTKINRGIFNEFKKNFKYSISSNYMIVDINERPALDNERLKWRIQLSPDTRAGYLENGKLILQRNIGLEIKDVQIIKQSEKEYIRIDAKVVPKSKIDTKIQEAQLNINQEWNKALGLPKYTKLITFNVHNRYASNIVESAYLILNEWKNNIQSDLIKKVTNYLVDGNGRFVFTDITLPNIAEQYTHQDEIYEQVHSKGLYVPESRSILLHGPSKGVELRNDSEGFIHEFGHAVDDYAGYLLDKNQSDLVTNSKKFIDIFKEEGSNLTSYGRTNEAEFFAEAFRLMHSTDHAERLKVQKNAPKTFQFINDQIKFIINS
Active calls of the source: *. The list is not random: actives were taken first. Their share in the collection is about 3.9%. Unless noted, no stated cut-off is given here; in the data, active means inhibition above about 30%; inconclusive means no clear call, values can overlap the other calls; inactive means below that.

Results for COC(=O)[C@]12C[C@H](CC(=O)N3CCSCC3)C(=O)N(CCc3ccc(OC)c(OC)c3)C1=C[C@H](COCc1ccccc1)O[C@@H]2C ?
CCHFV vOTU inh: 0

How did COc1cc(NC(=O)c2cc(Cl)ccc2Cl)ccc1-c1cc2ccccc2oc1=O do in these assays?
BoNT-A LC inh2: 3; Bead autofluor: 22732*; SARS 3CLpro inh: 1; BoNT F protease: 6; CCHFV vOTU inh: -10; Anthrax LF inh2: 0

How did O=C(Nc1cccc(-c2nc3ncccc3o2)c1)c1sc2cc(Cl)ccc2c1Cl do in these assays?
BoNT-A LC inh2: inconclusive; Bead autofluor: 22567*; SARS 3CLpro inh: 3; BoNT F protease: 2; CCHFV vOTU inh: -7; Anthrax LF inh2: 0

What do the screens show for `O=C(NCCCN1CCOCC1)c1cccs1`?
BoNT-A LC inh2: inconclusive; Bead autofluor: 19558*; SARS 3CLpro inh: -1; BoNT F protease: 5; CCHFV vOTU inh: -11; Anthrax LF inh2: -5

How did Cc1ccc(OC(F)F)c(NC(=O)Nc2cccc(C(F)(F)F)c2)c1 do in these assays?
BoNT-A LC inh2: 1; Bead autofluor: 19099*; SARS 3CLpro inh: 3; BoNT F protease: -4; Anthrax LF inh2: -3

Results for COc1ccc(S[C@]2(C(=O)N3CCOCC3)CC(=O)N(C(=O)c3ccccc3)[C@@H]2c2ccc(OC)cc2)cc1 ?
CCHFV vOTU inh: 0

What do the screens show for `C[C@]12Cc3ccccc3C1CC1=N[C@@H](C3CCCCC3)O[C@@]13C[C@@H]2C(=O)N3C1CCN(Cc2ccccc2)CC1` (stereo partly specified)?
CCHFV vOTU inh: -2

Results for Cc1ccc(NS(=O)(=O)c2ccc(/C=C/C(=O)O)cc2)cc1Cl ?
BoNT-A LC inh2: -1; Bead autofluor: 4490; SARS 3CLpro inh: -2; BoNT F protease: -4; CCHFV vOTU inh: -8; Anthrax LF inh2: 2

Results for CCOC(=O)N1CCC(NS(=O)(=O)c2ccc3c(c2)oc(=O)n3C)CC1 ?
BoNT-A LC inh2: 2; Bead autofluor: 16773*; SARS 3CLpro inh: 4; BoNT F protease: -1; CCHFV vOTU inh: 10; Anthrax LF inh2: 2

How did O=S1(=O)c2ccc(N3CCC[C@@H]3CO)cc2OCCCN1C1CC1 do in these assays?
CCHFV vOTU inh: 3

Results for O=C(c1cc(C2CC2)nc2ccc(Br)cc12)N1N=C(C(F)F)CC1(O)C(F)F (stereo unspecified) ?
BoNT-A LC inh2: 2; Bead autofluor: 22047*; SARS 3CLpro inh: 4; BoNT F protease: -1; CCHFV vOTU inh: 12; Anthrax LF inh2: -2

What do the screens show for `O=C(CSc1nnc(-c2cccs2)o1)Nc1cccc2ccccc12`?
CCHFV vOTU inh: -1

What do the screens show for `CCOC(=O)c1ccc(NC(=O)CSC2=NC(=O)C(CC)C(=O)N2)cc1` (stereo unspecified)?
BoNT-A LC inh2: 0; Bead autofluor: 16464*; SARS 3CLpro inh: 5; BoNT F protease: -2; CCHFV vOTU inh: -8; Anthrax LF inh2: -2

What do the screens show for `CCN(CC)C1=NC(=[N+](CC)CC)c2ccccc21`?
BoNT-A LC inh2: 14; Bead autofluor: 17474*; SARS 3CLpro inh: 2; BoNT F protease: 17; CCHFV vOTU inh: -10; Anthrax LF inh2: -9

How did O=C(N/N=C/c1cccs1)c1cccc(S(=O)(=O)Nc2ccc(Cl)cc2)c1 do in these assays?
BoNT-A LC inh2: -1; Bead autofluor: 2660; SARS 3CLpro inh: -2; BoNT F protease: -3; CCHFV vOTU inh: -1; Anthrax LF inh2: 2

What do the screens show for `C=CCOC/C=C/C#CCN(Cc1ccc(OC)cc1OC)C(=O)Nc1ccccc1`?
CCHFV vOTU inh: 6

What do the screens show for `O=c1cc(-c2ccccc2)[nH]n1-c1ccccc1`?
BoNT-A LC inh2: 0; Bead autofluor: 3612; BoNT F protease: 2; CCHFV vOTU inh: 25; Anthrax LF inh2: -9

Results for COC(=O)c1cn[nH]c1NC(=S)Nc1ccc(Cl)c(Cl)c1 ?
BoNT-A LC inh2: 0; Bead autofluor: 9891; SARS 3CLpro inh: -1; BoNT F protease: -9; CCHFV vOTU inh: -18; Anthrax LF inh2: -6

What do the screens show for `CCn1c(SCC(=O)N/N=C/C=C\c2ccccc2[N+](=O)[O-])nc2ccccc21`?
BoNT-A LC inh2: inconclusive; Bead autofluor: 22694*; SARS 3CLpro inh: 0; BoNT F protease: -2; CCHFV vOTU inh: 5; Anthrax LF inh2: 1

How did CC(NC(=O)c1ccc(-c2cc(C(F)(F)F)ccc2Cl)o1)c1ccccc1 (stereo unspecified) do in these assays?
BoNT-A LC inh2: inconclusive; Bead autofluor: 20639*; SARS 3CLpro inh: -7; BoNT F protease: 0; CCHFV vOTU inh: 7; Anthrax LF inh2: 1

How did CS(=O)(=O)N1CCN(C/C=C/c2ccccc2)CC1 do in these assays?
BoNT-A LC inh2: 1; Bead autofluor: 3708; SARS 3CLpro inh: 2; BoNT F protease: 5; CCHFV vOTU inh: -4; Anthrax LF inh2: 2

Results for O=C(Nc1cccnc1)C1(c2ccc(Cl)cc2)CCCC1 ?
BoNT-A LC inh2: inconclusive; Bead autofluor: 16176*; SARS 3CLpro inh: 7; BoNT F protease: 16; CCHFV vOTU inh: -8; Anthrax LF inh2: -11

What do the screens show for `O=C(CCCc1ccccc1)Nc1ccc(Br)cc1F`?
BoNT-A LC inh2: -1; Bead autofluor: 3547; SARS 3CLpro inh: -7; BoNT F protease: -26; Anthrax LF inh2: 32*

Results for COc1ccccc1CNC(=O)c1ccc(CS(=O)(=O)c2ccccc2OC)o1 ?
BoNT-A LC inh2: -2; Bead autofluor: 22833*; SARS 3CLpro inh: -6; BoNT F protease: -4; CCHFV vOTU inh: 6; Anthrax LF inh2: -3

How did S=C1NCCN1c1ccc(Cl)cc1 do in these assays?
CCHFV vOTU inh: 6

How did CC(C)C(=O)Nc1cccc(NC(=S)NC(=O)c2ccccc2Cl)c1 do in these assays?
BoNT-A LC inh2: inconclusive; Bead autofluor: inconclusive; SARS 3CLpro inh: 1; BoNT F protease: -12; CCHFV vOTU inh: 7; Anthrax LF inh2: inconclusive

Results for Cc1nn(-c2ccccc2)c2sc(C(=O)N3CCN(S(=O)(=O)c4ccc(Br)s4)CC3)cc12 ?
CCHFV vOTU inh: -6

Results for Cc1ccc(Cn2cc(COC(=O)N3CCCC3)nn2)cc1 ?
CCHFV vOTU inh: 4

What do the screens show for `O=C1CC(N(Cc2ccc3c(c2)OCO3)C(=O)Nc2ccc(F)cc2)C(=O)N1c1ccccc1` (stereo unspecified)?
BoNT-A LC inh2: inconclusive; Bead autofluor: 23094*; SARS 3CLpro inh: 5; BoNT F protease: 2; CCHFV vOTU inh: -10; Anthrax LF inh2: 0

Results for CCOC(=O)C1CCCN(C2CC(=O)N(c3ccccc3)C2=O)C1 (stereo unspecified) ?
BoNT-A LC inh2: 0; Bead autofluor: 2082; SARS 3CLpro inh: -6; BoNT F protease: -2; CCHFV vOTU inh: -4; Anthrax LF inh2: -1

Results for CCCCNC(=O)Nc1ccccc1CC ?
BoNT-A LC inh2: 0; Bead autofluor: 4189; SARS 3CLpro inh: 4; BoNT F protease: inconclusive; CCHFV vOTU inh: 9; Anthrax LF inh2: 2

Screening data from PubChem.
